Data published in the supplement of paper PMC11732987, “Enantioselective OTUD7B fragment discovery through chemoproteomics screening and high-throughput optimisation” (Communications Chemistry, 2025).

Tests used:
Test in all cases: log2 ratio of Biotin-Ahx-Ub-VS probe labelling (fragment/DMSO); higher = less target engagement (more negative = stronger competition), active = hit call of the paper (q ≤ 0.05, log2 ratio ≤ -1)
Settings in all cases: compound concentration: 200 uM; treatment time: 3 h
USP42 = biological target: T1, USP42 (UniProt Q9H9J4)
T1 sequence (whole entry): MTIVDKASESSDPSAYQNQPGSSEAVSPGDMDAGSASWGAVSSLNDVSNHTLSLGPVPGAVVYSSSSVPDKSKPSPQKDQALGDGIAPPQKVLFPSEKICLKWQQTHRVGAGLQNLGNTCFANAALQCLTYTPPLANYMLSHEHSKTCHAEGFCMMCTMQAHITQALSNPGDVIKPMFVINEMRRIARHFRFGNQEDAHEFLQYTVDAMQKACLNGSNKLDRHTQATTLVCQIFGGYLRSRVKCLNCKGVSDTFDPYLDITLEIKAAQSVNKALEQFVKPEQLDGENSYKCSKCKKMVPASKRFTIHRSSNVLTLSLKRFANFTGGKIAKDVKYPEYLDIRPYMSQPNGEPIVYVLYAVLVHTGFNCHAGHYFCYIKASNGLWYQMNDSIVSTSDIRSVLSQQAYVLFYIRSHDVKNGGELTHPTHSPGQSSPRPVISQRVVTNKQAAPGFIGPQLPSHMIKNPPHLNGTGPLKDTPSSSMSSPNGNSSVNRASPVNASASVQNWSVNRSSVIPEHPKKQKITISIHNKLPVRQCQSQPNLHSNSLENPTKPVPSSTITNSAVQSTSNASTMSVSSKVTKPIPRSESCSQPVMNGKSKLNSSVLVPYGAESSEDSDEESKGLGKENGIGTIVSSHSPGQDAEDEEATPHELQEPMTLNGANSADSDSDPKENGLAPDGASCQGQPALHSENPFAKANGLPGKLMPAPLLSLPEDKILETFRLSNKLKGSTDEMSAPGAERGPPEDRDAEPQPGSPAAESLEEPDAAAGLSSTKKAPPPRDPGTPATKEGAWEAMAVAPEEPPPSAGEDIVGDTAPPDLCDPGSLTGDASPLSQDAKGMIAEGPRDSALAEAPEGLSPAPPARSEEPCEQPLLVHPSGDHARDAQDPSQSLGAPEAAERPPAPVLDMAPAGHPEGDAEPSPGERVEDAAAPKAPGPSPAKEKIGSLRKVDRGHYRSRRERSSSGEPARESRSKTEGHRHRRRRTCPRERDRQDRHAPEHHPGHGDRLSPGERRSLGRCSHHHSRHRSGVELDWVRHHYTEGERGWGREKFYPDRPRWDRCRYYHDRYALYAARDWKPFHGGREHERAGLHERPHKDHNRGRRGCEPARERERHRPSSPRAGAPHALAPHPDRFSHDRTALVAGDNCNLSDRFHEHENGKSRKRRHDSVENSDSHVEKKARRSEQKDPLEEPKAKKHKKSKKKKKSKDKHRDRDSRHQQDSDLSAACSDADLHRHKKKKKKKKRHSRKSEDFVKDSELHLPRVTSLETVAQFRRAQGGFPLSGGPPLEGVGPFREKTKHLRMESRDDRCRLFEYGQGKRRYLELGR
How it was run: (§1)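 Fragment (200 µM) or vehicle was incubated for 3 h with triplicate HEK293T lysate samples of 495 µg, which were then treated with Biotin-Ahx-Ub-VS at 0.5 µM final for 1 h. Labelled DUBs were enriched on NeutrAvidin, digested with LysC and trypsin, and analysed by diaPASEF LC-MS/MS. Values are average log2 fragment/vehicle ratios from an unpaired t-test on global-median-normalised Spectronaut label-free quantities, using proteins with ≥2 unique peptides.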

USP46 = USP46 (UniProt P62068)
How it was run: as §1

USP47 = biological target: T2, USP47 (UniProt Q96K76)
T2 sequence (whole entry): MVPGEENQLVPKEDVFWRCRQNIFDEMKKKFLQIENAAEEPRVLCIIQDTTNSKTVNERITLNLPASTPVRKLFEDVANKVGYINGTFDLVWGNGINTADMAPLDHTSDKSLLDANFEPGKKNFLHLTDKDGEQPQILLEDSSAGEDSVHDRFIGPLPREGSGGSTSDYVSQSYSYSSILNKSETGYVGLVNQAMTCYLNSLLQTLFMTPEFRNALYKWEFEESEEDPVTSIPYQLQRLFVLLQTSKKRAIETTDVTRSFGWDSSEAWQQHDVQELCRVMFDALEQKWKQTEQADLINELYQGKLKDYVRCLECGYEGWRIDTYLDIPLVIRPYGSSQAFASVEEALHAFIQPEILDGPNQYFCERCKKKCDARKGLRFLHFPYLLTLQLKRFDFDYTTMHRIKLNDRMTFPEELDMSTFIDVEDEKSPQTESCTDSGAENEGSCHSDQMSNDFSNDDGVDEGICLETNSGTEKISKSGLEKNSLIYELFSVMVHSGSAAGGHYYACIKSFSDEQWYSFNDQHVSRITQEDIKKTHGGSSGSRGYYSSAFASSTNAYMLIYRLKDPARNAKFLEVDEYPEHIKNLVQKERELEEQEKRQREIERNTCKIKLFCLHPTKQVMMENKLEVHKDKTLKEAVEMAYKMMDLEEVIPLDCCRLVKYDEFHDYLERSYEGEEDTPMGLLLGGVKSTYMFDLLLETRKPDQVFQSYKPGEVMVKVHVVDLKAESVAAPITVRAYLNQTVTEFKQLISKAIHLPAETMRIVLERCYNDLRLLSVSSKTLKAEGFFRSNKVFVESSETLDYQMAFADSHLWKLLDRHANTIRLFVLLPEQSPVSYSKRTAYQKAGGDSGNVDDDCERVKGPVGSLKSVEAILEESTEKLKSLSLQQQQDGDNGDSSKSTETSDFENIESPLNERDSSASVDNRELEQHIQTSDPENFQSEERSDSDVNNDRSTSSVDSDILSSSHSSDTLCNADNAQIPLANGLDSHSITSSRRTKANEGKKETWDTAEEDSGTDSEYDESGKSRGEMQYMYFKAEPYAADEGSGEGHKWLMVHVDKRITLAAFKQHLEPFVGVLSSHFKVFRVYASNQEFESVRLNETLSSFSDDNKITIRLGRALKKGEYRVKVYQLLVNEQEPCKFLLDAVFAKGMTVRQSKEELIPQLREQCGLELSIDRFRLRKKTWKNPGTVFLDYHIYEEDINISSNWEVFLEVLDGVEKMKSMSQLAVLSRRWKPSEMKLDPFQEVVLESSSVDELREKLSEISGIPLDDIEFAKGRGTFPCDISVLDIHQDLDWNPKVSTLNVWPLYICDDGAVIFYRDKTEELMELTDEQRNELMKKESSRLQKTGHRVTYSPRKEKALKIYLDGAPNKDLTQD
How it was run: as §1

USP48 = biological target: T3, USP48 (UniProt Q86UV5)
T3 sequence (whole entry): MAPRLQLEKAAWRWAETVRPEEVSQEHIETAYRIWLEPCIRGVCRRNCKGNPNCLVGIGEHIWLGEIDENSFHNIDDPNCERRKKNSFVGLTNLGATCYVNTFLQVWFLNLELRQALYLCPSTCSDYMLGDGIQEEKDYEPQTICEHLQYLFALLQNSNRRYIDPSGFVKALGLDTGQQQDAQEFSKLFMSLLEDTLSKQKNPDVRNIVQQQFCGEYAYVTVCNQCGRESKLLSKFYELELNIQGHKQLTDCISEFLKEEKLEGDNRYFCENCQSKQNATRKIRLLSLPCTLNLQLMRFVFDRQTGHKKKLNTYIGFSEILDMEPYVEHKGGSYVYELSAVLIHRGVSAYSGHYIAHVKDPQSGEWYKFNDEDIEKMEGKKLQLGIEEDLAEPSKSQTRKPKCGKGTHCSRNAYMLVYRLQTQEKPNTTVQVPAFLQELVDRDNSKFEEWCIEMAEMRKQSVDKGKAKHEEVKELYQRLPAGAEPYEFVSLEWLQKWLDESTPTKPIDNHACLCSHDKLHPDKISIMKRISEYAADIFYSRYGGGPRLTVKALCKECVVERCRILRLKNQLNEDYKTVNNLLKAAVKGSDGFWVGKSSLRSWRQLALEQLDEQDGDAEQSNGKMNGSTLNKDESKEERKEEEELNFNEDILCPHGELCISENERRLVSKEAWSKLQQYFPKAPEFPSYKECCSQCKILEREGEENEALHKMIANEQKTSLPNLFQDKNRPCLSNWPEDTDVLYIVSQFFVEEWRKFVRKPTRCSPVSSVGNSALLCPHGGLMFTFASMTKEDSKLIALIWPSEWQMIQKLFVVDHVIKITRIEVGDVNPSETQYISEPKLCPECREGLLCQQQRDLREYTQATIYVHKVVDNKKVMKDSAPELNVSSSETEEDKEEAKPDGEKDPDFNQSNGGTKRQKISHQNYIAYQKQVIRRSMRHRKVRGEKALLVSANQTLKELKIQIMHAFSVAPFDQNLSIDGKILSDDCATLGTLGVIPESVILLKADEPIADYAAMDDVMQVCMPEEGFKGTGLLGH
How it was run: as §1

USP5 = biological target: T4, USP5 (UniProt P45974)
T4 sequence (whole entry): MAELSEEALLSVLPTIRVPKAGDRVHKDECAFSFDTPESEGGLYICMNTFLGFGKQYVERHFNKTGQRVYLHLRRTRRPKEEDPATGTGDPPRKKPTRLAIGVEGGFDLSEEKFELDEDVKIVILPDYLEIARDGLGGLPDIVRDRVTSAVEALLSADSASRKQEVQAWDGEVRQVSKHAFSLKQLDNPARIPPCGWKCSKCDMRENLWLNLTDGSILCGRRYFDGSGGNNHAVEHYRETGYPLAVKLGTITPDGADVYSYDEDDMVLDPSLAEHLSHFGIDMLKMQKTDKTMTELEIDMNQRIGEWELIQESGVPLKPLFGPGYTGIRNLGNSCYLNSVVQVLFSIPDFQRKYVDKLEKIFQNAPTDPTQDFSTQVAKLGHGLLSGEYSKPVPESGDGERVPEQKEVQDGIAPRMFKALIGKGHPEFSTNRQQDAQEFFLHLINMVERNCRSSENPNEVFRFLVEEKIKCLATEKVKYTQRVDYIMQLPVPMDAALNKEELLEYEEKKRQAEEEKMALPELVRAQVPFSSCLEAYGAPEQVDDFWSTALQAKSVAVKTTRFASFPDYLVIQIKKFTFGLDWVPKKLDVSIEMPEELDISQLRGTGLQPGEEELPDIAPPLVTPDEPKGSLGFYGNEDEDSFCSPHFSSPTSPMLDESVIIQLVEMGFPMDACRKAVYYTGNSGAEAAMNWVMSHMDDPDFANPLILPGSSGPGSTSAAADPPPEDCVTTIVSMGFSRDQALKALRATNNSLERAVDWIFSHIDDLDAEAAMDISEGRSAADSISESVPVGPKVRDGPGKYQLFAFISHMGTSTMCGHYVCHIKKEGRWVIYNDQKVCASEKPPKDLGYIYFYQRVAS
How it was run: as §1

USP54 = USP54 (UniProt Q70EL1)
How it was run: as §1

USP7 = USP7 (UniProt Q93009)
How it was run: as §1

USP8 = biological target: T5, USP8 (UniProt P40818)
T5 sequence (whole entry): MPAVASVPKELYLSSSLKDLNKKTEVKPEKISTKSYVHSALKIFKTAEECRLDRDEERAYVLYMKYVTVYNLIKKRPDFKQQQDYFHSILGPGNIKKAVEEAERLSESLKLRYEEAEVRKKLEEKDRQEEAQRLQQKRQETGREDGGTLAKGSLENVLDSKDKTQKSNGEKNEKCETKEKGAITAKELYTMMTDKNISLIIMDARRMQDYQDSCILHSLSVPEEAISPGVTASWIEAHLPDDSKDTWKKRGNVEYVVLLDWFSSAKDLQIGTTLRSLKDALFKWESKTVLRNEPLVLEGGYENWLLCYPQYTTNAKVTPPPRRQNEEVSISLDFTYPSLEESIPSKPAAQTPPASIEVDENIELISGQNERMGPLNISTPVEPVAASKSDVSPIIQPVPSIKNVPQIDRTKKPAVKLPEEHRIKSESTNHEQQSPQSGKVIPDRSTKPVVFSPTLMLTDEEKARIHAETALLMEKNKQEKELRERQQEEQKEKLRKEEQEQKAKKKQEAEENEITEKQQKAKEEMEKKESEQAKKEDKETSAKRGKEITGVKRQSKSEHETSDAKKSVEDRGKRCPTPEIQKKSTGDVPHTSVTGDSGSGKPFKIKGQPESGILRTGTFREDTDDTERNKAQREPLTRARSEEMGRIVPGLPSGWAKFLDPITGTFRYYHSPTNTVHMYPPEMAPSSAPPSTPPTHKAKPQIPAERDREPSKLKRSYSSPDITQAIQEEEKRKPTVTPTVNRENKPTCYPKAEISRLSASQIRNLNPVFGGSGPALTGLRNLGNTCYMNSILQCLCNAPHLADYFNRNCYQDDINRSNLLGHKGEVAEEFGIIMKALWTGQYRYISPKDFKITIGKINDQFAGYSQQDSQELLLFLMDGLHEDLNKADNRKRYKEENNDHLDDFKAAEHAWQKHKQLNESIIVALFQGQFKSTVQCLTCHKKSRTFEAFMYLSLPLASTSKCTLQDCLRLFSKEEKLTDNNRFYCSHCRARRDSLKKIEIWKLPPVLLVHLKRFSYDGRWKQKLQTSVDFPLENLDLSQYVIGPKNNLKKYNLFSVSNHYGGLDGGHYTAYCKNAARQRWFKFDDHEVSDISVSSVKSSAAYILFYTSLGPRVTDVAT
How it was run: as §1

Measured: log2 ratio of Biotin-Ahx-Ub-VS probe labelling

USP54, sequence (Q70EL1 whole entry): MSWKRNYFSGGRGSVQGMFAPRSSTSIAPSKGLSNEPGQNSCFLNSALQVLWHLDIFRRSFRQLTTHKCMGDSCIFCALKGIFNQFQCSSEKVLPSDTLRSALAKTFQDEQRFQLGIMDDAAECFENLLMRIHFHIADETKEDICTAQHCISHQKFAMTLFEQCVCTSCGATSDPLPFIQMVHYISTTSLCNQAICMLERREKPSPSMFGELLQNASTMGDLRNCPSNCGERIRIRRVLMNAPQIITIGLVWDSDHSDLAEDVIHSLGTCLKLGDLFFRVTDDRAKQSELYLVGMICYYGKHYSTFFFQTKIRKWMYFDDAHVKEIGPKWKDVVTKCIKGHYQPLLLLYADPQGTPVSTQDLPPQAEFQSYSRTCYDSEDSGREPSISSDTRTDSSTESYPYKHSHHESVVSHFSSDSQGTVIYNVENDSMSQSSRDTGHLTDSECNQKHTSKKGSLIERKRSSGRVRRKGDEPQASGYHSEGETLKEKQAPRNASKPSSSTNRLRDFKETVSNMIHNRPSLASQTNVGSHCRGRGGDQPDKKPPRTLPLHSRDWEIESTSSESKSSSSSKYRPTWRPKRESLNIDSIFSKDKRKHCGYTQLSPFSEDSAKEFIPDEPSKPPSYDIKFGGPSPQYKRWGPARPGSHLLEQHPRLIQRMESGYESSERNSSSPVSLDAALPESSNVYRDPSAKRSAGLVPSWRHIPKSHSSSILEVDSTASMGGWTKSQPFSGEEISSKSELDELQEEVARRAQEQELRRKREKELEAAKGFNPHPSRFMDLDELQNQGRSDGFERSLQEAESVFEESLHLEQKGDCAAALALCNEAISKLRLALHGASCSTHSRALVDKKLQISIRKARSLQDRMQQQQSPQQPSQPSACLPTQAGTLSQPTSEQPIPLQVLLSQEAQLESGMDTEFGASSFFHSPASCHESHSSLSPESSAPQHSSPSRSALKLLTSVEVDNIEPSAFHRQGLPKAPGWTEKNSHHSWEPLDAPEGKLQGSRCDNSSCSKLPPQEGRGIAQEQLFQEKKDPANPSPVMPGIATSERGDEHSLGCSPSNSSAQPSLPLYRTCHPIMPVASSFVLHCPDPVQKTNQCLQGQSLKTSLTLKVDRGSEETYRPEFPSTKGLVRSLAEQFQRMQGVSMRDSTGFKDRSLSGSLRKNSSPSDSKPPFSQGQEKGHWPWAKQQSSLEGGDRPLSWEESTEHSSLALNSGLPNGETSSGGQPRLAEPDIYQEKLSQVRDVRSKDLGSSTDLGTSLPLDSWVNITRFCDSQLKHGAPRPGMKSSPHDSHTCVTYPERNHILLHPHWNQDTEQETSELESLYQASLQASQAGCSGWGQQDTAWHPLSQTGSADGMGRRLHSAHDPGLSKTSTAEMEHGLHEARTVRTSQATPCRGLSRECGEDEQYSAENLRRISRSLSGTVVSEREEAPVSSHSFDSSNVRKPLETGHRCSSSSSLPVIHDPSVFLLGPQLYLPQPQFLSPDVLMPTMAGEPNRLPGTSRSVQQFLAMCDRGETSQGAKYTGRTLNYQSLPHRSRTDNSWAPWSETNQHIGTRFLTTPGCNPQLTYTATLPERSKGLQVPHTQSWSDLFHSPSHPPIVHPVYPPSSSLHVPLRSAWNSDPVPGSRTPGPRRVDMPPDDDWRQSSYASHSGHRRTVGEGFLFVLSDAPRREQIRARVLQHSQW
USP46, sequence (P62068 whole entry): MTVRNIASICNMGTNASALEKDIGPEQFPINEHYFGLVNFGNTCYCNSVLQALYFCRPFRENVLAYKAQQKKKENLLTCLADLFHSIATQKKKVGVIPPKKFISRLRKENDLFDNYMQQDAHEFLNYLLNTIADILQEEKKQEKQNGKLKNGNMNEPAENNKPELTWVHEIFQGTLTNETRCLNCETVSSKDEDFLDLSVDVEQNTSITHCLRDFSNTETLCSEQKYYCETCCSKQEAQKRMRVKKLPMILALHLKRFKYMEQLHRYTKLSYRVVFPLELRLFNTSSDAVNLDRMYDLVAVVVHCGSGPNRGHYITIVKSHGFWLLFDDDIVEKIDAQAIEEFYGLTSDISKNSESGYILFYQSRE
USP7, sequence (Q93009 whole entry, looked up): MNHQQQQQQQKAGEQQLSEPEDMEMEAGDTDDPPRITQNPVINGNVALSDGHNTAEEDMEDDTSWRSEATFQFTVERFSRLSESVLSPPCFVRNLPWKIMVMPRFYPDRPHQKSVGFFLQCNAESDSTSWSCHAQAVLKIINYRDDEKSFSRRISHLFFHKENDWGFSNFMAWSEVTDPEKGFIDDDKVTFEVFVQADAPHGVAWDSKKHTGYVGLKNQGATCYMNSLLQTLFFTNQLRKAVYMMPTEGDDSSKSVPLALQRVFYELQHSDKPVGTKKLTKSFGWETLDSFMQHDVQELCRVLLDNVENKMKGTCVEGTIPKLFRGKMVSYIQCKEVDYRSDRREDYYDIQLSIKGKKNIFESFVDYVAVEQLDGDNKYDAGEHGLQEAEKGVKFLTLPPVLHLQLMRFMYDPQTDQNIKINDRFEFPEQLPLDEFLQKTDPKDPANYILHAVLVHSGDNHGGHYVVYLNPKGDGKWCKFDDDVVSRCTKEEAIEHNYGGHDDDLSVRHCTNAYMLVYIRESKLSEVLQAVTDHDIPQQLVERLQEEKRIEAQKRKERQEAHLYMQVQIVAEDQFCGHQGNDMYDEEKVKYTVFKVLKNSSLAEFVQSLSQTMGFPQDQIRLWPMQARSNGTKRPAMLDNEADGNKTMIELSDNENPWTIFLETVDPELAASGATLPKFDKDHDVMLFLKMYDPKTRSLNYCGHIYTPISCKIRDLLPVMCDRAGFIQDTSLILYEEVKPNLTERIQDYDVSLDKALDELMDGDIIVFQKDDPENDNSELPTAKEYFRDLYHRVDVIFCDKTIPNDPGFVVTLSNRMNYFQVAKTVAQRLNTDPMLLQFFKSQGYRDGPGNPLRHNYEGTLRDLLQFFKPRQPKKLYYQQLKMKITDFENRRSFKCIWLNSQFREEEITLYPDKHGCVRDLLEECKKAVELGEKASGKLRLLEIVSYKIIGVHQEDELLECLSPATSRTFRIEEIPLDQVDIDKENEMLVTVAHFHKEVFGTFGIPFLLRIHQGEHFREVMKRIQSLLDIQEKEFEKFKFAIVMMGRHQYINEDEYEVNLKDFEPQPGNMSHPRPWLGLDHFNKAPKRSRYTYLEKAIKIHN

Cc1ccc(C)c(Oc2ccc(CNC(=O)CCl)cn2)c1.Cl
inactive: USP42 -0.119 | USP46 0.00613 | USP47 -0.424 | USP48 -0.619 | USP5 -0.165 | USP54 0.136 | USP7 -0.376 | USP8 -0.519
